Data from PubChem BioAssay (Tox21).
Where “and” joins values, the source holds several entries; their conditions need not be identical. Identical values can stand only once. Results filed as inconclusive are left out. Calls of active or inactive are those of the source. Unless noted, calls come from the whole dose curve; as a rule, active = well fitted curve in the direction sought with a large enough effect in the repeat runs; inconclusive = weak or mixed curves; inactive = no such curve, though single readings can be large; an effect the other way counts as inactive or inconclusive.

What was measured:
[1] = qHTS assay to identify small molecule that activate the aryl hydrocarbon receptor (AhR) signaling pathway - cell viability counter screen (AID 743086); note: nearly all actives have a fitted effect of over 45% in size; note: potency is the fitted concentration of half-maximal effect
Method in brief: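 HepG2-AhR-luc (HG2L7.5c1) cells, 4000/well, treated 24 h at 37 C with compound; viability measured as CellTiter-Fluor fluorescence after 30 min in the same wells as the luciferase read.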

[2] = target: Peroxisome proliferator-activated receptor gamma (Homo sapiens) (UniProt P37231); assay: qHTS assay to identify small molecule agonists of the peroxisome proliferator-activated receptor gamma (PPARg) signaling pathway (AID 743094; active = well fitted activation curve with a large enough effect in the signal ratio in the repeat runs, not every such curve was filed as active; the % refers to the signal ratio)
Peroxisome proliferator-activated receptor gamma (Homo sapiens), sequence (P37231 whole entry, looked up): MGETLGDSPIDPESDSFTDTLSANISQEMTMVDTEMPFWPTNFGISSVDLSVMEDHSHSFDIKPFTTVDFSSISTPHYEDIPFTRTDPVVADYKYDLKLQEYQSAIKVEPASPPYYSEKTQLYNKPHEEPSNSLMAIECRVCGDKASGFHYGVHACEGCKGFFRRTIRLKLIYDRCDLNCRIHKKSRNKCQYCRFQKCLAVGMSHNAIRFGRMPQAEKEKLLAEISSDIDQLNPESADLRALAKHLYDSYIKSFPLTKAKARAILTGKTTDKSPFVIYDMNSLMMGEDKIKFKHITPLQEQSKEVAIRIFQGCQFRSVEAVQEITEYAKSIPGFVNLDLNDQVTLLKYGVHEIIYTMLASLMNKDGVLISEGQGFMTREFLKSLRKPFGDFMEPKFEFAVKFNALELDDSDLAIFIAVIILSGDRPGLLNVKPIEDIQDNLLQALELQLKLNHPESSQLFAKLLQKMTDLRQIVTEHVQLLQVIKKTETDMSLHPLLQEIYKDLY
Method in brief: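 Reporter activation was scored by fluorescence of cleaved LiveBLAzer B/G substrate (1 h, room temperature) in PPARg-bla HEK293H cells previously treated 17 h at 37C with DMSO-dissolved compounds.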

[3] = qHTS assay to identify small molecule antagonists of the peroxisome proliferator-activated receptor gamma (PPARg) signaling pathway - cell viability counter screen (AID 743194); note: nearly all actives have a fitted effect of over 55% in size; note: potency is the fitted concentration of half-maximal effect
Method in brief: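 Cytotoxicity counter screen in PPARg-bla HEK293H cells, same wells as reporter assay. Compounds plus 50 nM rosiglitazone (final) for 17 h at 37 C, then viability read by CellTiter-Glo luminescence.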

[4] = target: Bile acid receptor (Homo sapiens) (UniProt Q96RI1); assay: qHTS assay to identify small molecule agonists of the farnesoid-X-receptor (FXR) signaling pathway (AID 743220; active = well fitted activation curve with a large enough effect in the signal ratio in the repeat runs, not every such curve was filed as active; the % refers to the signal ratio)
Bile acid receptor (Homo sapiens), sequence (Q96RI1 whole entry, looked up): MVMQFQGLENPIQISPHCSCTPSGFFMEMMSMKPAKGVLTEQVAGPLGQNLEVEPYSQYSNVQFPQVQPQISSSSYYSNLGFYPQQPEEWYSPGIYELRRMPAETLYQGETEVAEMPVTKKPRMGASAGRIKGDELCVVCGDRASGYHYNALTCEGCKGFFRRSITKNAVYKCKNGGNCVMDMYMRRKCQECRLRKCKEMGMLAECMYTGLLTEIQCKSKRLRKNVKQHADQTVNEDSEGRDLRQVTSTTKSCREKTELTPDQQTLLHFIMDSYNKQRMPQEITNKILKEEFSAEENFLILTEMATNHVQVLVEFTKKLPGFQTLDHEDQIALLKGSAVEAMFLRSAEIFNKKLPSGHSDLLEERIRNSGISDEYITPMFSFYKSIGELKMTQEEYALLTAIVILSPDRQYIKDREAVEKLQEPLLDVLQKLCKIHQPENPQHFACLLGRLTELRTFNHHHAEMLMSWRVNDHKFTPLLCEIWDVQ
Method in brief: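 FXR-UAS-bla HEK 293T cells carrying a UAS-driven beta-lactamase reporter were plated for 5 h at 37C/5% CO2, then exposed to DMSO-dissolved Tox21 10K compounds for 16 h at 37C. A LiveBLAzer B/G FRET substrate was loaded for 2 h at room temperature before fluorescence reading.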

[5] = target: Vitamin D3 receptor (Homo sapiens) (UniProt P11473); assay: qHTS assay to identify small molecule agonists of the vitamin D receptor (VDR) signaling pathway (AID 743222; calls by dose curve)
Vitamin D3 receptor (Homo sapiens), sequence (P11473 whole entry, looked up): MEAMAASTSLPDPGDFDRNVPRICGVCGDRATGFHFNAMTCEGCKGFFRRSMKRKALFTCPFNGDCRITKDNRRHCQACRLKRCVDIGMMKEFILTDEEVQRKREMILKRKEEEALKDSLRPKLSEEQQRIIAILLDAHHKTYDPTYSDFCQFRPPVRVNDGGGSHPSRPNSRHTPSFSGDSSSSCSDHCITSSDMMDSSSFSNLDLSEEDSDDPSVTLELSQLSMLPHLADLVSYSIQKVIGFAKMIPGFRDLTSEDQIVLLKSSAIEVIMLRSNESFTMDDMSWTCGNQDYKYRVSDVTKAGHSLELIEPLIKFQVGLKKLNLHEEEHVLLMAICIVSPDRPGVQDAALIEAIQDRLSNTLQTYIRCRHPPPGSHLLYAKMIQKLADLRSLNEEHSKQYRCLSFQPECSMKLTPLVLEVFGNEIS
Method in brief: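 Fluorescence from cleaved LiveBLAzer B/G FRET substrate served as readout. VDR-bla cells had been treated 16 h at 37C with test compounds in DMSO, following a 4 h settling period, and substrate was loaded for 2 h at RT.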

[6] = target: Vitamin D3 receptor (Homo sapiens) (UniProt P11473); assay: qHTS assay to identify small molecule antagonists of the vitamin D receptor (VDR) signaling pathway (AID 743223; active = well fitted inhibition curve with a large enough effect in the signal ratio in the repeat runs, not every such curve was filed as active; the % refers to the signal ratio)
Method in brief: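 VDR-bla cells were treated with compound plus 3 nM final 1alpha,25-dihydroxyvitamin D3 for 16 h at 37C. Beta-lactamase reporter read by B/G FRET substrate fluorescence after 2 h at room temperature. qHTS format.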

[7] = qHTS assay to identify small molecule agonists of the vitamin D receptor (VDR) signaling pathway - cell viability counter screen (AID 743224); note: nearly all actives have a fitted effect of over 50% in size; note: potency is the fitted concentration of half-maximal effect
Method in brief: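 Compounds were pin-transferred onto VDR-bla cells plated 4 h earlier; following 16 h incubation at 37C, cell viability was quantified by CellTiter-Glo luminescence after 30 min at room temperature.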

[8] = qHTS assay for small molecule agonists of the antioxidant response element (ARE) signaling pathway - cell viability counter screen (AID 743203; calls by dose curve; note: nearly all actives have a fitted effect of over 55% in size; note: potency is the fitted concentration of half-maximal effect)
Method in brief: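 Viability counter screen: stably transfected ARE-bla HepG2 line, 16 hrs compound exposure at 37C/5% CO2, ATP-based CellTiter-Glo luminescence measured in the reporter wells.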

[9] = qHTS assay for small molecule activators of the heat shock response signaling pathway - cell viability counter screen (AID 743209); note: nearly all actives have a fitted effect of over 50% in size; note: potency is the fitted concentration of half-maximal effect
Method in brief: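 Viability of HSE-bla HeLa cells is measured with CellTiter-Glo in the wells already used for the reporter read. Compound exposure lasts 5 h at 37 C, and luminescence is read after 30 min at room temperature.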

[10] = qHTS assay to identify small molecule agonists of the farnesoid-X-receptor (FXR) signaling pathway - cell viability counter screen (AID 743218); note: nearly all actives have a fitted effect of over 45% in size; note: potency is the fitted concentration of half-maximal effect
Method in brief: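 Viability of FXR-bla HEK 293T cells is measured by ATP-based CellTiter-Glo luminescence following 16 h compound treatment at 37 C and a prior 2 h room-temperature beta-lactamase substrate step.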

[11] = target: Peroxisome proliferator-activated receptor delta (Homo sapiens) (UniProt Q03181); assay: qHTS assay to identify small molecule agonists of the peroxisome proliferator-activated receptor delta (PPARd) signaling pathway (AID 743212; calls by dose curve; note: potency is the fitted concentration of half-maximal effect)
Peroxisome proliferator-activated receptor delta (Homo sapiens), sequence (Q03181 whole entry, looked up): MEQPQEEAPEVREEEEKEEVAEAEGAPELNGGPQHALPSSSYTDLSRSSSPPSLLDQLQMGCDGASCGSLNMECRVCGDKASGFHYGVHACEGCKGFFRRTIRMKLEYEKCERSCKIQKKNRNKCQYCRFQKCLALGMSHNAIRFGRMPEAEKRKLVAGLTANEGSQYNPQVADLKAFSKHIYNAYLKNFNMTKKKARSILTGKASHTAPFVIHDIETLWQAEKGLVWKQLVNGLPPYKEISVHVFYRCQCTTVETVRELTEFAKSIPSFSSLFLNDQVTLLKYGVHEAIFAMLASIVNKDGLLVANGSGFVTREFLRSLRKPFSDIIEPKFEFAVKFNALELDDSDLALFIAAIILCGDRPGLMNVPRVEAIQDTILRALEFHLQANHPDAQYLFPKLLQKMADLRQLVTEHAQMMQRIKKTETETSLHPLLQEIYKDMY
Method in brief: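 Read-out: beta-lactamase FRET fluorescence after 2 h room-temperature incubation with LiveBLAzer B/G substrate. Cells were HEK293H carrying a UAS-bla reporter for PPARd, treated at 37 C with DMSO-dissolved compounds.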

[12] = qHTS assay to identify small molecule antagonists of the farnesoid-X-receptor (FXR) signaling pathway - cell viability counter screen (AID 743221; active = well fitted cell-killing curve with a large enough effect in the repeat runs, not every such curve was filed as active; note: nearly all actives have a fitted effect of over 50% in size; note: potency is the fitted concentration of half-maximal effect)
Method in brief: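 GeneBLAzer FXR-UAS-bla HEK 293T cells, compound plus chenodeoxycholic acid (50 uM final), 16 h at 37 C. CellTiter-Glo added to the same wells after the beta-lactamase read; luminescence read after 30 min at room temperature as viability.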

[13] = qHTS assay to identify small molecule agonists of the peroxisome proliferator-activated receptor delta (PPARd) signaling pathway - cell viability counter screen (AID 743211); note: nearly all actives have a fitted effect of over 55% in size; note: potency is the fitted concentration of half-maximal effect
Method in brief: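 PPARd-bla HEK293H cells (3000/well) were pre-incubated 5 h at 37 C, then exposed to compound for 17 h at 37 C. After 2 h with LiveBLAzer substrate, CellTiter-Glo was added to the same wells; luminescence read after 30 min at room temperature.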

[14] = qHTS assay to identify small molecule antagonists of the peroxisome proliferator-activated receptor delta (PPARd) signaling pathway - cell viability counter screen (AID 743213); note: nearly all actives have a fitted effect of over 50% in size; note: potency is the fitted concentration of half-maximal effect
Method in brief: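 Agonist-stimulated (L165041, 300 nM final) HEK293H PPARd UAS-bla cells are exposed to compounds for 17 h at 37 C, and ATP-based luminescence (CellTiter-Glo) from the same wells reports cytotoxicity.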

[15] = qHTS assay for small molecule activators of the heat shock response signaling pathway (AID 743210; active = well fitted activation curve with a large enough effect in the signal ratio in the repeat runs, with a control signal flat, not every such curve was filed as active; the % refers to the signal ratio;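 note: HeLa cells with beta-lactamase reporter driven by heat shock elements; series mostly up to about 63 µM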)
Method in brief: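 Beta-lactamase reporter read-out: FRET substrate fluorescence after 2.5 h at RT, following 5 h compound treatment at 37 C of HeLa cells carrying HSE-driven bla reporter; quantitative HTS format.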

[16] = target: Bile acid receptor (Homo sapiens) (UniProt Q96RI1); assay: qHTS assay to identify small molecule antagonists of the farnesoid-X-receptor (FXR) signaling pathway (AID 743217; active = well fitted inhibition curve with a large enough effect in the signal ratio in the repeat runs, not every such curve was filed as active; the % refers to the signal ratio; note: potency is the fitted concentration of half-maximal effect)
Method in brief: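 Screen of the Tox21 10K library in quantitative HTS format using FXR-UAS-bla HEK 293T reporter cells. Agonist chenodeoxycholic acid, 50 uM final, added with compounds; 16 h incubation at 37 °C; beta-lactamase FRET fluorescence measured.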

[17] = qHTS assay for small molecule agonists of the antioxidant response element (ARE) signaling pathway (AID 743202; active = well fitted activation curve with a large enough effect in the signal ratio in the repeat runs, not every such curve was filed as active; the % refers to the signal ratio; note: potency is the fitted concentration of half-maximal effect)
Method in brief: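 HepG2 ARE-bla reporter line, 2,000 cells/well; 5 h preincubation 37 C/5% CO2; compound (DMSO) 16 h 37 C; B/G FRET substrate 2 h RT; fluorescence intensity.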

[18] = target: Aryl hydrocarbon receptor (Homo sapiens) (UniProt P35869); assay: qHTS assay to identify small molecule that activate the aryl hydrocarbon receptor (AhR) signaling pathway (AID 743085); note: nearly all actives have a fitted effect of over 15% in size; note: potency is the fitted concentration of half-maximal effect;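 for activation: HG2L7.5c1 human HepG2 liver cells with stably integrated DRE-driven firefly reporter; series mostly up to about 70 µM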
Aryl hydrocarbon receptor (Homo sapiens), sequence (P35869 whole entry, looked up): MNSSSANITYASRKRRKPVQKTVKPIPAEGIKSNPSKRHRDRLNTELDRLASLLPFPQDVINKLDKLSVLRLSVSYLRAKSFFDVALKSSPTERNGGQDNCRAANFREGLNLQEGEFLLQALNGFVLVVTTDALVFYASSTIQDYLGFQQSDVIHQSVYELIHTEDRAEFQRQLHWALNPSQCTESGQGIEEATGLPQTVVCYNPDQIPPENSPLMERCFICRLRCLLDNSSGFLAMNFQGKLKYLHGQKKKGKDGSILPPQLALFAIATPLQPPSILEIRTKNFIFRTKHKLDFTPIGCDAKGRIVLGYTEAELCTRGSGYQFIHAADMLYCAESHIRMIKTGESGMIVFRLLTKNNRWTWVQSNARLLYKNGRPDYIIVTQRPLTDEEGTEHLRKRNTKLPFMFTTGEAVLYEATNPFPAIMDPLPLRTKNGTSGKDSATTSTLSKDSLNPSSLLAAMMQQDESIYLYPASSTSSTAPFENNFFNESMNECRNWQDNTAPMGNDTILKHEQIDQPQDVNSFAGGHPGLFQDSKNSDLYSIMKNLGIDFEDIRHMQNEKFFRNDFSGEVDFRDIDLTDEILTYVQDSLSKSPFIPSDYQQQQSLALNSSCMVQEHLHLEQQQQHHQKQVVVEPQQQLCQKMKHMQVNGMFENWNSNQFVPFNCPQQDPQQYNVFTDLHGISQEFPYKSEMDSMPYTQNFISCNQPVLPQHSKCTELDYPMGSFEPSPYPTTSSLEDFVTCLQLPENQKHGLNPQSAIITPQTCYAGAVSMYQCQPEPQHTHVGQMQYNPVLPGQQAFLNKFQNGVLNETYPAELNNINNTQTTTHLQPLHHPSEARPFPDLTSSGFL
Method in brief: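 HepG2 cells stably carrying a 20-DRE firefly luciferase reporter (HG2L7.5c1) treated with compound for 24 hr at 37C. Luciferase read by ONE-Glo luminescence, with CellTiter-Fluor viability read first.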

[19] = target: Peroxisome proliferator-activated receptor gamma (Homo sapiens) (UniProt P37231); assay: qHTS assay to identify small molecule antagonists of the peroxisome proliferator-activated receptor gamma (PPARg) signaling pathway (AID 743191; calls by dose curve; note: series mostly up to about 63 µM; nearly all actives have a fitted effect of over 30% in size)
Method in brief: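 GeneBLAzer PPARg UAS-bla HEK293H cells, 5 h post-plating, exposed to compounds 17 h at 37C. LiveBLAzer B/G FRET substrate added for 1 h at room temperature; beta-lactamase reporter read by fluorescence intensity.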

[20] = target: Peroxisome proliferator-activated receptor delta (Homo sapiens) (UniProt Q03181); assay: qHTS assay to identify small molecule antagonists of the peroxisome proliferator-activated receptor delta (PPARd) signaling pathway (AID 743215; active = well fitted inhibition curve with a large enough effect in the signal ratio in the repeat runs, not every such curve was filed as active; the % refers to the signal ratio; note: potency is the fitted concentration of half-maximal effect)
Method in brief: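 Plated HEK293H PPARd-bla cells rested 5 h at 37 C and 5% CO2. Compound, then agonist L165041 at 300 nM final, was added; 17 h at 37 C followed. Substrate loading, 2 h room temperature, fluorescence measured.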

Measured: Potency

O=C(Nc1ccc(Oc2ccc(Cl)cc2)c(Cl)c1)c1cc(I)cc(I)c1O
active: [3] 5.31 µM | [7] 18.8 µM
inactive: [1] | [2] | [4] | [5] | [6]

Nc1ccc(N)c2ccccc12
active: [1] 4.32 µM | [3] 1.23 µM | [8] 0.611 µM | [9] 34.6 µM | [10] 43.6 µM | [7] 19.5 µM

CCCCC(CC)COC(=O)c1ccccc1C(=O)O (stereo not given)
inactive: [1] | [3] | [8] | [12]
active: [11] 49.9 µM

CCCCCCCCCCCCCCCCCC[N+](C)(C)C
active: [3] 27.6 µM | [8] 48.7 µM | [9] 34.8 µM | [13] 13.8 µM | [14] 27.6 µM | [10] 24.6 µM | [12] 55.1 µM | [7] 24.6 µM
inactive: [1]

COc1cc(-c2ccc(N=C=O)c(OC)c2)ccc1N=C=O
not listed: [10] | [17] | [18] | [19] | [20]
inactive: all other assays above

CCN(CC)CCNC(=O)c1c(C)[nH]c(/C=C2\C(=O)Nc3ccc(F)cc32)c1C
inactive: [15]
active: [1] 11.9 µM | [3] 16.8 µM | [8] 29.8 µM | [13] 23.7 µM | [14] 4.73 µM | [10] 13.3 µM | [12] 21.1 µM | [7] 29.8 µM

CC(C)(C)c1ccc(C(=O)O)cc1
not listed: [2] | [6] | [11] | [13] | [18] | [19] | [20]
inactive: all other assays above

CCOC(=O)/C=C(C)/C=C/C=C(C)/C=C/c1c(C)cc(OC)c(C)c1C
inactive: [1] | [3] | [8] | [9] | [13] | [14] | [10] | [12] | [7]

CCOc1nc2cccc(C(=O)OC(C)OC(=O)OC3CCCCC3)c2n1Cc1ccc(-c2ccccc2-c2nn[nH]n2)cc1 (stereo not given)
active: [3] 9.76 µM | [8] 30.6 µM | [10] 15.5 µM | [7] 27.5 µM
inactive: [18] | [4]

CSc1ccc(/C=C2/C(C)=C(CC(=O)O)c3cc(F)ccc32)cc1
active: [18] 9.44 µM
inactive: [3] | [8] | [14] | [4] | [12]

CCC1OCC(COc2ccc(Oc3ccccc3)cc2)O1 (stereo not given)
inactive: [1] | [19] | [3] | [8] | [12] | [5]
active: [17] 61.1 µM | [7] 49 µM

CCCCCCCCOC(=O)c1ccc(O)cc1
inactive: [1] | [3] | [17] | [11] | [10] | [12]
active: [13] 48.8 µM | [14] 49 µM | [7] 21.8 µM and 49 µM

CC1=C(/C=C/C(C)=C/C=C/C(C)=C/C=O)C(C)(C)CCC1
inactive: [18] | [11]
active: [8] 60.8 µM | [13] 12.2 µM | [14] 43.4 µM | [20] 48.7 µM | [16] 61.3 µM | [10] 21.8 µM | [12] 48.7 µM | [7] 15.4 µM

O=C(NOCC1CC1)c1ccc(F)c(F)c1Nc1ccc(I)cc1Cl
active: [3] 13.3 µM | [9] 29.8 µM
inactive: [18] | [14] | [10] | [12] | [5] | [6]

Cc1[nH]nc2c1N=C(c1ccccc1Cl)c1cc([N+](=O)[O-])ccc1N2
active: [1] 48.6 µM | [3] 38.9 µM | [8] 15.4 µM | [9] 15.5 µM | [13] 5.49 µM | [20] 24.5 µM | [10] 24.5 µM | [7] 5.49 µM
inactive: [11] | [12]
